From the supplement of paper PMC3334620
Whole data set: some 33,000 sequences, median “E-score (-0.5 to 0.5)” near -0.021, cut for the highest 2% near 0.32. What follows is part of a selection rich in the highest values, with near analogues and random picks from the rest.

Molecular target: T1, Zap1 (UniProt P47043)
T1 sequence: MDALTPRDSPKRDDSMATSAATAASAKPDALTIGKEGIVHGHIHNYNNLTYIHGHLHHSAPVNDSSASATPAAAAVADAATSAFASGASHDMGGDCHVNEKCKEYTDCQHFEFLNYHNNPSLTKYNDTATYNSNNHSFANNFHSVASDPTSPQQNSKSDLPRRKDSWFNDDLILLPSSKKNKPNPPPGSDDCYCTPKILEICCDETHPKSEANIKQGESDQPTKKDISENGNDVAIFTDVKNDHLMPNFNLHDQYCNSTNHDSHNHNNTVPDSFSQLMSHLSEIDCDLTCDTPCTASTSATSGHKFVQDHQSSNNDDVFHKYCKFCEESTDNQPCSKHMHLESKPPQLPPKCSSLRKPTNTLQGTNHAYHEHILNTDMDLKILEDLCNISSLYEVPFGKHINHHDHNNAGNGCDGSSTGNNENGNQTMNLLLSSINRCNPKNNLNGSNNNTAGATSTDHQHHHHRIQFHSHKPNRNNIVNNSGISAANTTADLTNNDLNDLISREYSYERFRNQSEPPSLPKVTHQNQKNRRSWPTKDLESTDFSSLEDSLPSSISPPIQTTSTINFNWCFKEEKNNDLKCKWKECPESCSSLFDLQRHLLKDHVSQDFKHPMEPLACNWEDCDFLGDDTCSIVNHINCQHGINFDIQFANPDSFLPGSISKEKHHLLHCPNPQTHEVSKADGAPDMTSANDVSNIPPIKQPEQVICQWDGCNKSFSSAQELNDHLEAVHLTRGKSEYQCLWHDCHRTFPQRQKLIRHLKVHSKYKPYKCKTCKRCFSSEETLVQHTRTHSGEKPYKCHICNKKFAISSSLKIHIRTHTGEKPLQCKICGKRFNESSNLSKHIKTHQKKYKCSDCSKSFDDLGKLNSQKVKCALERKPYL
Test: PBM E-score (8-mer binding enrichment) (E-score (-0.5 to 0.5)); higher = stronger / more preferred TF binding
Conditions: protein concentration: 200 nM; construct: GST-full length
Procedure, shortened: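 For each ungapped eight-base word taken together with its reverse complement, the Universal PBM Analysis Suite assigned an E-score. Binding data came from GST-tagged yeast transcription factors, applied at about 100-200 nM, on universal all-10-mer Agilent arrays made double-stranded by primer extension. Fluorescent anti-GST marked bound protein, and scans were normalised with masliner.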

| Sequence | PBM E-score |
| --- | --- |
| ACCTTGCG | 0.284 |
| ACCTTGGG | 0.327 |
| ACTATCGC | -0.0428 |
| ATAGGTAC | 0.36 |
| CCGTTTGC | 0.0589 |
| CCACCCTA | 0.327 |
| AAGGGTGA | 0.293 |
| GTACCCTA | 0.413 |
| TCCCATAA | 0.182 |
| AACCCTGT | 0.419 |
| CTTTCTTC | -0.0581 |
| CGGGTTAC | 0.439 |
| GGTCATGA | 0.346 |
| AGATGGAT | -0.254 |
| ACAAGGGC | -0.137 |
| CAAGTGTC | -0.0245 |
| AGGGTCCG | -0.0112 |
| ACCTTGGC | 0.106 |
| AGGTGCAA | 0.0924 |
| AAAAGGGA | -0.0112 |
| CCACAAAC | 0.147 |
| AGCGCCAG | -0.256 |
| ATGTCGCG | 0.0309 |
| GCAGGTAA | 0.173 |
| GGTTTTAC | 0.108 |
| AACCTAGT | 0.161 |

| Sequence | PBM E-score |
| --- | --- |
| CATAACTA | 0.18 |
| CACAACCG | 0.289 |
| CTCAACCA | 0.00637 |
| GACCTGAA | 0.132 |
| AACCGGGT | 0.319 |
| GCGATGGA | 0.0884 |
| ATTAGAAA | 0.0663 |
| GGGGTAAA | 0.269 |
| GATTTAGC | 0.118 |
| TCTCGCCA | -0.206 |
| AGTACCTA | 0.299 |
| GATCAACC | -0.0383 |
| AGTTACTA | 0.129 |
| CTGGTTAA | 0.225 |
| GGCCCTGA | -0.137 |
| GCGGGTCC | -0.0967 |
| TACCTTAA | 0.296 |
| CCATACCC | 0.29 |
| GCTTTACA | -0.0896 |
| AACGGTTC | 0.107 |
| ACAAGTCC | -0.0469 |
| AATGGGCG | -0.204 |
| GAGTAAGC | -0.221 |
| AGTGACCA | 0.247 |
| AGGGTGAT | 0.427 |
| AGGGGTTC | 0.173 |

| Sequence | PBM E-score |
| --- | --- |
| CTAATGCA | 0.132 |
| CCTTTCTA | 0.121 |
| AGAACCCT | 0.321 |
| CATATGGA | -0.057 |
| AAGCGTTA | -0.0244 |
| CGCCACTC | -0.113 |
| CACCTCTG | -0.0642 |
| CAGGTTAC | 0.424 |
| GGTCAAGA | 0.242 |
| GCAGGTTA | 0.335 |
| ACCCCTGA | 0.28 |
| GTGGGTCA | 0.211 |
| AGGGTATC | 0.364 |
| ATCGAACG | -0.183 |
| AAACCTAA | 0.159 |
| ACTAGAGG | -0.0174 |
| AAAGGGAA | -0.0936 |
| AACCATAC | 0.159 |
| AACTAAGG | 0.017 |
| ACAACCAG | 0.23 |
| CGGGTTGA | 0.24 |
| AGGTTACA | 0.453 |
| ACAACCTA | 0.232 |
| AAACCTTG | 0.0789 |
| CGACCACC | 0.15 |
| AAGGTTTA | 0.226 |

| Sequence | PBM E-score |
| --- | --- |
| TCTAACCA | 0.231 |
| ATCGGTTC | 0.0913 |
| AGTGACCG | 0.115 |
| CCTCGAGC | 0.0178 |
| ACCTAAGG | 0.185 |
| AATAACGC | -0.0593 |
| ACAAAGGT | 0.352 |
| CCTCCCAG | -0.291 |
| AAGGGTCG | 0.36 |
| CAGGGTCA | 0.417 |
| AATATCCT | 0.00302 |
| CAGGTTAG | 0.212 |
| ATCTCACC | -0.0161 |
| GGGTGACA | 0.252 |
| ACCCCTGG | 0.289 |
| CAGCTGGA | -0.131 |
| GTCGCGAC | 0.357 |
| TACAACCA | 0.319 |
| GACCAAGA | 0.0225 |
| GGCATCCA | -0.107 |
| GCCCTTAA | 0.112 |
| ATCCCTTA | 0.0364 |
| CGATAGAG | -0.236 |
| GACCCTTA | 0.376 |
| GATACTCA | -0.029 |
| AACCTATG | 0.258 |

| Sequence | PBM E-score |
| --- | --- |
| ACCCTTCG | 0.373 |
| CTAGCTCA | -0.147 |
| AAATAGCA | -0.171 |
| AACCTCTG | 0.306 |
| CATAACCA | 0.462 |
| CGGTTAGC | 0.151 |
| GACCGCGA | 0.259 |
| CCAAAAAC | 0.256 |
| CAGCCAAG | -0.242 |
| ACGTTACT | 0.143 |
| ACGCATAC | -0.101 |
| TAACCAAA | 0.386 |
| CCCCACGC | -0.0232 |
| CACGGTCA | 0.262 |
| ATTTAACA | -0.0688 |
| CGGGGGTC | -0.0576 |
| ATATCAGA | 0.0906 |
| GTAACCAC | 0.431 |
| CTGGCCCA | -0.095 |
| CTGGCCGA | -0.318 |
| CACTGGTC | -0.0725 |
| GGGTAACA | 0.334 |
| ACCTCGTG | 0.348 |
| ATTCACTA | 0.0664 |
| AGAAACTC | -0.0693 |
| CGGTCACA | 0.163 |

| Sequence | PBM E-score |
| --- | --- |
| CATGGTTA | 0.415 |
| AACTAACC | 0.333 |
| CGTAACGA | -0.081 |
| GGCAAATA | -0.0519 |
| ACCATTCT | 0.0676 |
| AAGTAACG | 0.052 |
| AACCACCA | 0.273 |
| ACAAACTG | -0.16 |
| CACCACTG | -0.0127 |
| GCGTAAGC | -0.239 |
| CTAGGGTA | 0.411 |
| CTAACCCA | 0.326 |
| CGTGGTCA | 0.195 |
| CCACCTGA | 0.0282 |
| AATGACTA | -0.136 |
| AGAACCAT | 0.184 |
| TAAGGGTA | 0.433 |
| GTAGGGAC | -0.0704 |
| GAAGCATC | -0.258 |
| CAAGGGCA | -0.182 |
| GCAACTGC | -0.207 |
| GCCATAAC | 0.12 |
| GACCCCAC | 0.243 |
| AGGCTAGA | -0.15 |
| CCCCTGTA | 0.02 |
| ACTCAGAG | 0.11 |

| Sequence | PBM E-score |
| --- | --- |
| ACCCTCGT | 0.358 |
| AGCACTAC | -0.0779 |
| AAATGGTC | 0.207 |
| ATATCCTG | 0.103 |
| CGTCAGTC | -0.206 |
| AGTAAAGG | 0.132 |
| CTTAACCA | 0.376 |
| ACCCTTTG | 0.345 |
| CGCTACGA | -0.0679 |
| AAAACCCG | 0.131 |
| GGTGGTTA | 0.433 |
| AACGTACT | 0.0257 |
| ACCCGGTA | 0.329 |
| ACGAAGGA | -0.166 |
| CCCTAGAA | 0.177 |
| GGAGGCAA | -0.188 |
| ACCCGTAC | 0.0183 |
| TCAGTGGA | -0.041 |
| CTATAATC | -0.017 |
| GGTAACAA | 0.38 |
